Drawing on ChEMBL document CHEMBL2218924, “A broad activity screen in support of a chemogenomic map for kinase signalling research and drug discovery” (Biochem J, 2013), this text covers residual activity for one compound.

In test [1] the target is T1, Ephrin type-B receptor 1 (Homo sapiens) (UniProt P54762).
T1 sequence (whole entry): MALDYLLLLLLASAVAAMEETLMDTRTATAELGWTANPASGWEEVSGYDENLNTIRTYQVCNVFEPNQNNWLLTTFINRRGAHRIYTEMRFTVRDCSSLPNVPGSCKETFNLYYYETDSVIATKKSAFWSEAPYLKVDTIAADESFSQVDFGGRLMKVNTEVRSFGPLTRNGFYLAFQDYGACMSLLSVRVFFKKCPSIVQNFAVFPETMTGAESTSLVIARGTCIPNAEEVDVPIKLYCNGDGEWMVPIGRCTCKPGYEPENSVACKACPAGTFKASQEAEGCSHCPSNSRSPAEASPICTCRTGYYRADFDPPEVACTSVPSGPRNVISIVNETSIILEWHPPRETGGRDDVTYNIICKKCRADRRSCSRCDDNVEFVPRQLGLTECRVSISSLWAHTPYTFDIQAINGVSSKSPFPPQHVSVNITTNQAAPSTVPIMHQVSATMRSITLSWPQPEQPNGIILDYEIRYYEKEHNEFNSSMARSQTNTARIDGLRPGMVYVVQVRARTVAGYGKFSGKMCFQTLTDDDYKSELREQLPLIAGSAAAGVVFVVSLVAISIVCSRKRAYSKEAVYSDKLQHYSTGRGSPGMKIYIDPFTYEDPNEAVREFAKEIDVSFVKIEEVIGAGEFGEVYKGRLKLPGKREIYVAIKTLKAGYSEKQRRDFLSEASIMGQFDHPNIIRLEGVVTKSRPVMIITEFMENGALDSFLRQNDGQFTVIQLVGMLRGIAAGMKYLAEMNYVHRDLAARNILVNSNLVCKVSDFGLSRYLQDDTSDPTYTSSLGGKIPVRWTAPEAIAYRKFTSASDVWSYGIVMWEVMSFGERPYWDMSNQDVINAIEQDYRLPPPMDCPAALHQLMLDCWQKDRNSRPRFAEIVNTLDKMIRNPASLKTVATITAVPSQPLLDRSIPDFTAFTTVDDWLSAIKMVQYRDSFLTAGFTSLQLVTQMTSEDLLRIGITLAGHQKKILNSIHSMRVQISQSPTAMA
The conditions noted are these: at 10 µM.

The target of test [2] is T2, Ephrin type-B receptor 2 (Homo sapiens) (UniProt P29323).
T2 sequence (whole entry): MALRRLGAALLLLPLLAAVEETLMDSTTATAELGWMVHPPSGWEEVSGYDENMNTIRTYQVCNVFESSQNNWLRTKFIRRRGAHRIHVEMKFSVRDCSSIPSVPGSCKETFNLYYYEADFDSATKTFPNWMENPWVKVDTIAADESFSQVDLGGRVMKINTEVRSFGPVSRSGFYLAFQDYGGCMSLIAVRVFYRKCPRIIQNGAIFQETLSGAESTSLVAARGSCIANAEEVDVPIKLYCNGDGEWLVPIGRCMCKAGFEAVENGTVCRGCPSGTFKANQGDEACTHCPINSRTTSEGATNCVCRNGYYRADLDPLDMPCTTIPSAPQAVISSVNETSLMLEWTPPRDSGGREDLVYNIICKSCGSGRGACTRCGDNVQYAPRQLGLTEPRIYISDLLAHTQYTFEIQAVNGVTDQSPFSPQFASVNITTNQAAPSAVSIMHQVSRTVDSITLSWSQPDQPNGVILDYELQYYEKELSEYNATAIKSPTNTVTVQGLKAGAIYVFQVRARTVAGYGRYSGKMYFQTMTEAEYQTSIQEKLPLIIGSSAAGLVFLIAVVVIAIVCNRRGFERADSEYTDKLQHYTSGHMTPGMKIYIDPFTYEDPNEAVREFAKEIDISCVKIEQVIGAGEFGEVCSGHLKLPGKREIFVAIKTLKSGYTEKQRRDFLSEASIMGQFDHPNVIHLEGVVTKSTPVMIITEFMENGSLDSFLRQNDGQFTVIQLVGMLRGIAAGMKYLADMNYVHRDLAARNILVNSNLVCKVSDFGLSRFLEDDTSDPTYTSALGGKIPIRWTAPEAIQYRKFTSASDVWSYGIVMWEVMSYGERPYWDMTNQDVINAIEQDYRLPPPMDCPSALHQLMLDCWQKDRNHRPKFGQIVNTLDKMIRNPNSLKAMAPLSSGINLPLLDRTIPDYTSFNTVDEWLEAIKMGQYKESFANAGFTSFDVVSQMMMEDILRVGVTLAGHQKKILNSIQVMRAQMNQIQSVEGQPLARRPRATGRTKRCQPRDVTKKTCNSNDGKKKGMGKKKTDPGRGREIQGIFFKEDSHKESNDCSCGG
The conditions noted are these: at 1 µM.

Test [3] addresses T2, Ephrin type-B receptor 2 (Homo sapiens). The conditions noted are these: at 10 µM.
Test [4] concerns the target T3, Ephrin type-B receptor 3 (Homo sapiens) (UniProt P54753).
T3 sequence (whole entry): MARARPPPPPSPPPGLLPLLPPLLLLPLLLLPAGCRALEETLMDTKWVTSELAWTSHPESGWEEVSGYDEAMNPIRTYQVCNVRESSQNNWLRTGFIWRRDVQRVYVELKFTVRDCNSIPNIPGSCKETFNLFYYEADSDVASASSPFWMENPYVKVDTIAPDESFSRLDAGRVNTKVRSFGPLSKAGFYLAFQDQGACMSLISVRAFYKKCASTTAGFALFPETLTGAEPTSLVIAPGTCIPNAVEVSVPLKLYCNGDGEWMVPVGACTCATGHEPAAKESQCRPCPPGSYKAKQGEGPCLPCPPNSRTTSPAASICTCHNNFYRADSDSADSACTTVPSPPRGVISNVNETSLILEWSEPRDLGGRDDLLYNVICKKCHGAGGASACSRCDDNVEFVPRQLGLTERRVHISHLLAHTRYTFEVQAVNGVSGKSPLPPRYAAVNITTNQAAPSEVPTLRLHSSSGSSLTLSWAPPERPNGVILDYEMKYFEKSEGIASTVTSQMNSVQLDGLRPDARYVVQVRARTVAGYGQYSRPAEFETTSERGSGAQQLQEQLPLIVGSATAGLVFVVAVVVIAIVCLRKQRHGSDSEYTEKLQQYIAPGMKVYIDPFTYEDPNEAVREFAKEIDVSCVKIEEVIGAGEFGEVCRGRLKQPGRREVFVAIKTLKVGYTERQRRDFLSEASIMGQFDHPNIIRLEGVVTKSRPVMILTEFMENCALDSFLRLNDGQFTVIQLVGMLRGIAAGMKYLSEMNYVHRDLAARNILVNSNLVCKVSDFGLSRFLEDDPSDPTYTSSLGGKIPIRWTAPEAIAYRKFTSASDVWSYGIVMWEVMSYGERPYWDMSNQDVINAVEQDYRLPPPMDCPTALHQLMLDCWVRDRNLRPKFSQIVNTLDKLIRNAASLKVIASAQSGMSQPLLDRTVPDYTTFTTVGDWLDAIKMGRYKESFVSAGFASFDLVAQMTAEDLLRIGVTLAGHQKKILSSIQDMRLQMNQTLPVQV
Particulars: at 1 µM; call rule not given here.

Test [5] deals with T3, Ephrin type-B receptor 3 (Homo sapiens). Particulars: at 10 µM.
Test [6] has as its target T4, Ephrin type-B receptor 4 (Homo sapiens) (UniProt P54760).
T4 sequence (whole entry): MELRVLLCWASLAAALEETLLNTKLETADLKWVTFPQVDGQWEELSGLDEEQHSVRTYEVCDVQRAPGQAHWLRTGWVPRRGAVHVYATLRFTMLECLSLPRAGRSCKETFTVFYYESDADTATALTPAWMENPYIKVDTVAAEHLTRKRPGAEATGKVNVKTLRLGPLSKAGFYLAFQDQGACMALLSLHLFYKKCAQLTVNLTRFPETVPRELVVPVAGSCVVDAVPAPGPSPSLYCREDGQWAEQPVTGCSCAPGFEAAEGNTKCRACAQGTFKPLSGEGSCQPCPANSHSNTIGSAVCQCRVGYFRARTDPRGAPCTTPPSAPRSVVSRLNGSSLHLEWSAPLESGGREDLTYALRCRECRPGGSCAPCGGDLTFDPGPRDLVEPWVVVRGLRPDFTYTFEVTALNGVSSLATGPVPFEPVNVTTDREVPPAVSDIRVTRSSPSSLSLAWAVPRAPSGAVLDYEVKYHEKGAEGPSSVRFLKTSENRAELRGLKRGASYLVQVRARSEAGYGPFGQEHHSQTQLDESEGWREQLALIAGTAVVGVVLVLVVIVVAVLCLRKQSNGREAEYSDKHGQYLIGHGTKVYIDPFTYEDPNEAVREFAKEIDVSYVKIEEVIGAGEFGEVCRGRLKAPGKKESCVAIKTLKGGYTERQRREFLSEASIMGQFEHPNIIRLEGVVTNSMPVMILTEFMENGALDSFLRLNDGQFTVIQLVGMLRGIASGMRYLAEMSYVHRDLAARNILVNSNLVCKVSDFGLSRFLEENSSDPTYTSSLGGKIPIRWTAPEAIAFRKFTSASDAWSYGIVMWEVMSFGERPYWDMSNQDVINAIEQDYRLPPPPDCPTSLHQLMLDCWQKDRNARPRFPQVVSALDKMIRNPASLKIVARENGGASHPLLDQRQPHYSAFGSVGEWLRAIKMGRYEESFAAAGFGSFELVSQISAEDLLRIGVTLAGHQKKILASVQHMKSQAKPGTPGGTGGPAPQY
Particulars: at 1 µM.

Test [7] has as its target T4, Ephrin type-B receptor 4 (Homo sapiens). Particulars: at 10 µM.
The target in test [8] is Receptor tyrosine-protein kinase erbB-4 (Homo sapiens) (UniProt Q15303). The conditions noted are these: at 1 µM.
Chain of Receptor tyrosine-protein kinase erbB-4 (Homo sapiens) (Q15303 whole entry): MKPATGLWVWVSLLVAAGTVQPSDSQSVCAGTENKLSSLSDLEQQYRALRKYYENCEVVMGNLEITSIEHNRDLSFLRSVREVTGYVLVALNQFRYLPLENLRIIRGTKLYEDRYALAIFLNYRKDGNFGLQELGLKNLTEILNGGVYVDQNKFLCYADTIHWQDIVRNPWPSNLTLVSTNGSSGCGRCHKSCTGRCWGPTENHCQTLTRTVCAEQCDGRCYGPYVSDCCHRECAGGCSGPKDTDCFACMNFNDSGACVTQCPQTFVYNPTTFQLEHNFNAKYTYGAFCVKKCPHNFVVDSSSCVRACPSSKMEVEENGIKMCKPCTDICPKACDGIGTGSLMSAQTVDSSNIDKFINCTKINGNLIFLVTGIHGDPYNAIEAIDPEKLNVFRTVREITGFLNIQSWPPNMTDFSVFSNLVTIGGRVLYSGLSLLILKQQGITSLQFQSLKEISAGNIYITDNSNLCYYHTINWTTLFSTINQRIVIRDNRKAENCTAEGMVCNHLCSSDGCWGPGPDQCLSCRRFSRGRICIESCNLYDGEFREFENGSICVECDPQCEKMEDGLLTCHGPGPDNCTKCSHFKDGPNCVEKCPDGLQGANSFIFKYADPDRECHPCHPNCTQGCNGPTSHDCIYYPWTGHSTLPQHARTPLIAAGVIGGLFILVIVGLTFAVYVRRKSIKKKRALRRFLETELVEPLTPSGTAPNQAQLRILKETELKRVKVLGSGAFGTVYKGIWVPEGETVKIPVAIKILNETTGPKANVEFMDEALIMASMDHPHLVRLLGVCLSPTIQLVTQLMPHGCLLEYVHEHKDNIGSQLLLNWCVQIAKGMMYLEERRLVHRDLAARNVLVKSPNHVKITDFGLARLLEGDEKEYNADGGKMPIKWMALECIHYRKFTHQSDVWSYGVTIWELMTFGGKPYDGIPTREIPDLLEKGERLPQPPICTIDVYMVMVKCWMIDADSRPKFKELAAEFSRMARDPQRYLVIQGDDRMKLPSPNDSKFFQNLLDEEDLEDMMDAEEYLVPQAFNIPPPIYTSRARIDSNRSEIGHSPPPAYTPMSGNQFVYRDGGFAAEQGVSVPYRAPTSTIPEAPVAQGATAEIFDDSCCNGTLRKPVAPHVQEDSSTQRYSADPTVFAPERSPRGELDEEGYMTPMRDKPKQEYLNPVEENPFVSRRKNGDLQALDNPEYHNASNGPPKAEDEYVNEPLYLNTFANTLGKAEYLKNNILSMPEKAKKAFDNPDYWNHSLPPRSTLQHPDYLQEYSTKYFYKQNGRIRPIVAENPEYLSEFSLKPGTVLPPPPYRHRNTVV
Test [9] has the same target. The conditions noted are these: at 10 µM.
The target of test [10] is Focal adhesion kinase 1 (Homo sapiens) (UniProt Q05397). The conditions noted are these: at 1 µM.
Chain of Focal adhesion kinase 1 (Homo sapiens) (Q05397 2-1052 limits assumed): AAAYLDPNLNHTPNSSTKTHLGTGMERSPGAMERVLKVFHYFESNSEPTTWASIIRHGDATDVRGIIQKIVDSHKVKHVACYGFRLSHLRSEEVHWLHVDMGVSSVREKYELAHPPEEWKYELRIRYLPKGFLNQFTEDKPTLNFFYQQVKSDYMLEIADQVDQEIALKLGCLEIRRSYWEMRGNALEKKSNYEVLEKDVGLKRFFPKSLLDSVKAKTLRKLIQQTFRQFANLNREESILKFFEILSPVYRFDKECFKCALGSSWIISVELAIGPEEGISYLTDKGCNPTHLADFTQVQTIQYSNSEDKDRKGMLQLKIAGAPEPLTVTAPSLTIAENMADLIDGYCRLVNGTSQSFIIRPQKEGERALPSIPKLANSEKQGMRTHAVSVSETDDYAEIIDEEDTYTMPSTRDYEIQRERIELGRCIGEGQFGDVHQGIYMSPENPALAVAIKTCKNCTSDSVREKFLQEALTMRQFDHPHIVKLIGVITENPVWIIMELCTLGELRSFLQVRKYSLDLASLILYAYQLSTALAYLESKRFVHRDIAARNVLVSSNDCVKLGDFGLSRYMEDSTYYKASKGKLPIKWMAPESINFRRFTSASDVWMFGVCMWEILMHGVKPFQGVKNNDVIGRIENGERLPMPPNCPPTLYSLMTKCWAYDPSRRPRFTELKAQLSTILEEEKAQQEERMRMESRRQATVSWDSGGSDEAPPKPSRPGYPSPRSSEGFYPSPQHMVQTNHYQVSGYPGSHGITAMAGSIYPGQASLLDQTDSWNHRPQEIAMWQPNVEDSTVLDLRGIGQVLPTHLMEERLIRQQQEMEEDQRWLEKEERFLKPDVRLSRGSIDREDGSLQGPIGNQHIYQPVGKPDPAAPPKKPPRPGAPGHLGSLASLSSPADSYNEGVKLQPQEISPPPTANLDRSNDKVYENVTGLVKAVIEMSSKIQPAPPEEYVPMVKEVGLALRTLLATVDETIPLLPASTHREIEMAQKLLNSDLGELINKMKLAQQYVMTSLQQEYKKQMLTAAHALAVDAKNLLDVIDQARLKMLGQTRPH

Each structure is given as a SMILES string.

For the compound `N#C/C(=C(\N)Sc1ccc(N)cc1)c1ccccc1C(F)(F)F`, the residual activity in test [1] was 95%; in test [2], 108%; in test [3] it was 110%; in test [4], 105% (inactive); in test [5], 109%; in test [6], 93%. For the same compound, the residual activity is 92% in test [7], 96% in [8], 104% in test [9] and 99% in test [10].

Usually residual activity stands for the signal under treatment as a percentage of the control signal.
